High-throughput results: PubChem BioAssay, several laboratories
CYP2C19 activ = activators of human cytochrome P450 2C19; P33261; recombinant CYP2C19, luciferin-H EGE luminescence; hits give high values; 0 = fully inhibited enzyme, 1 = untreated enzyme; activation factor at 5 µM; 96,000 tested, under 10 active;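 active = activation factor of at least 2 at 5 µM in the primary screen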;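 also: 0 = wells with 2.5 mM tranylcypromine and 1 = vehicle-only wells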
PostGolgi ctrl = yeast control strain growth, post-Golgi counter-screen. inhibition, % at 10 µM. actives 5% (n = 98,000). efflux-deficient yeast background strain, growth absorbance A615, 16 h
CYP2C19 inh = blocks human cytochrome P450 2C19; P33261; inhibition, % at 5 µM; actives 21% (n = 96,000); CYP2C19 Supersomes, luciferin-H EGE luminescence, 30 min;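 active = CYP2C19 inhibition above a set limit at 5 µM in the primary screen, cut at about 50% in these data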;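 also: plate controls were negative control wells for no effect and 2.5 mM tranylcypromine positive control for full effect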
CYP2C9 inhib = inhibitors of human CYP2C9; P11712; CYP2C9 Supersomes, luciferin-H conversion, luminescence; inhibition, % at 5 µM; actives 20% (n = 96,000);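 active = blocking of liver enzyme CYP2C9 beyond about 50% at 5 µM, limit read from the data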
Target sequence (P11712 whole entry, looked up): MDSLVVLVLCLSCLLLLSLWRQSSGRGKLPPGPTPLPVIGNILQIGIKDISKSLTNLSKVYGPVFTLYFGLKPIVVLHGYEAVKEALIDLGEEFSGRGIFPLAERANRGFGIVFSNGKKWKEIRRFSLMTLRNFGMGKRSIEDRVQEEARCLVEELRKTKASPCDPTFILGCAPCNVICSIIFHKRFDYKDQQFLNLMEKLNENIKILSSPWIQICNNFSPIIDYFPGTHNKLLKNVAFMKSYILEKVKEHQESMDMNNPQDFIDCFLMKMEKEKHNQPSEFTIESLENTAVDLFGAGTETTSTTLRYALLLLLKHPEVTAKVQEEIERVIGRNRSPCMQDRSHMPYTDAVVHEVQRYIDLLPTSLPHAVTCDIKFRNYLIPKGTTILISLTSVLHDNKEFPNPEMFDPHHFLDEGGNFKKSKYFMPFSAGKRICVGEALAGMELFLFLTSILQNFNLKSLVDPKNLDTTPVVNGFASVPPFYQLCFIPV
CYP2C9 act = increases human cytochrome P450 2C9 activity; P11712; recombinant CYP2C9, luciferin-H conversion, luminescence; hits give high values; factor 1 = untreated enzyme, 0 = blocked; activation factor at 5 µM; actives 1.4% (n = 96,000);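 active = activation factor of 2 or more for CYP2C9 at a 5 µM dose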;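 also: 0 = sulfaphenazole-blocked wells and 1 = vehicle-only wells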
PostGolgi yeast = growth inhibition of a yeast mutant, post-Golgi transport screen; actives 0.9% (n = 98,000); inhibition, % at 10 µM; post-Golgi transport phenotypic cell assay;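 also: yeast cells grown in 1536-well plates; yeast grown about 18 h at 30C before absorbance read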
* = called active by the depositor; . = no result given. In the library only some 32% were active in any assay of this set; here they are far more common. Rule as the data show it, unless noted: active = inhibition above about 30%; inactive = the rest.

SMILES	CYP2C19 activ	PostGolgi ctrl	CYP2C19 inh	CYP2C9 inhib	CYP2C9 act	PostGolgi yeast
CCC(=O)N1CCc2cc(S(=O)(=O)CCC(=O)NCCc3ccc(OC)c(OC)c3)ccc21	0.7	22.1	27.6	55.1*	0.4	5.2
CC(C)NC(=O)CSCc1cccc(Br)c1	0.6	6.1	41.7	2.2	1	0.6
CC(=O)Nc1ccc(S(=O)(=O)N2CCCCC2c2cccnc2)cc1 (stereo not given)	0.8	34.9*	15.7	17.2	0.8	0.8
OCCNc1nc(-c2ccccc2)c2ccccc2n1	1	-0.8	4.7	6.7	0.9	7.9
CC(=O)c1c(N2CCCCC2)nc(=S)n(Cc2ccccc2)c1C	0.7	2.8	32.5	22.2	0.8	-4.3
COc1ccc(CC(NC(C)=O)C(=O)NC2CCN(C(=O)NCc3ccccc3)CC2)cc1OC (stereo not given)	1	7.2	-4.0	7.8	0.9	-3.7
CCN(CC)S(=O)(=O)c1cccc(C(=O)N[C@H](C(=O)OCC(=O)NC(=O)NC)C(C)C)c1	0.7	-2.4	31.4	23.8	0.8	-1.4
COc1ccc(OC)c(NC(=O)CSc2nnc(C)n2Cc2ccccc2)c1	0.1	9.7	87.2*	29.4	0.7	-8.2
C=CCN1C(=O)C(O)(CC(=O)c2ccccc2)c2ccccc21 (stereo not given)	0.3	-4.5	74.6*	38.1	0.6	-1.6
CCN1CCCC1CNC(=O)C1c2cc(OC)c(OC)cc2C(=O)N(C)C1c1cccnc1 (stereo not given)	1.1	1.2	-8.6	-0.7	1	-0.3
Cc1ccc(Cn2ncn3c(cc4ccccc43)c2=O)cc1	1.1	34.5*	-8.5	14.0	0.9	1.7
COc1ccc(C)cc1S(=O)(=O)NCCC1=CCCCC1	0.6	26.4	35.5	34.8	0.7	6.1
CC(C)[C@H](NC(=O)OC(C)(C)C)c1nnc(S(=O)(=O)Cc2c(F)cccc2Cl)o1	1	.	1.9	8.9	0.9	.
CCOC(=O)c1cnc2c(Cl)c(Cl)ccc2c1N1CCN(C)CC1	1	4.0	3.4	10.0	0.9	-4.8
CCOC(=O)N1CCC(N2Cc3cccc(C(=O)N4CCN(C5CCCCC5)CC4)c3C2=O)CC1	0.6	12.4	40.5	78.2*	0.2	7.8
O=C(c1ccco1)[C@@H]1[C@@H]2C(=O)N(c3ccccc3)C(=O)[C@@H]2C2c3ccccc3C=CN21 (stereo not given in full)	1.1	.	-6.9	21.9	0.8	.
CCOc1ccc(-c2cc3nc(C4CCN(C(=O)OC(C)(C)C)CC4)c(C(=O)O)cn3n2)cc1	1.1	17.5	-7.2	80.7*	0.2	3.9
CS(=O)c1nc(-c2ccc(Br)cc2)cc(-c2ccccc2)c1C#N (stereo not given)	0.4	77.1*	57.0*	82.6*	0.2	-0.9
O=C(Nc1ccc(Cl)c(Cl)c1)C1=Cc2ccccc2OC1	1.1	42.3*	-6.6	-7.7	1.1	8.9
COc1ccccc1-n1c(=S)sc2c(=O)n(Cc3ccco3)c(SC)nc21	0.4	45.5*	64.1*	75.7*	0.2	0.2
CC1CCN(S(=O)(=O)c2ccc(F)c(C(=O)O)c2)CC1	1.1	-1.2	-9.6	-6.5	1.1	4.2
COc1ccccc1N1C(=O)CCC1(C#N)c1ccc(Br)cc1 (stereo not given)	0.4	28.8	59.4*	68.6*	0.3	-1.5
N/C(=N\O)C1COc2ccccc2O1 (stereo not given)	1	23.4	0.4	3.6	1	-2.1
O=C(CSc1nnc2sc3ccccc3n12)N1CCN(c2ccccc2)CC1	0.9	-0.8	8.7	-177.6	2.8*	-8.1
COc1ccccc1C(=O)Nc1cc2ccccc2oc1=O	0.9	0.8	12.5	25.2	0.7	4.1
SMILES	CYP2C19 activ	PostGolgi ctrl	CYP2C19 inh	CYP2C9 inhib	CYP2C9 act	PostGolgi yeast
COc1ccc(C(=O)Nc2cccc(-c3nnc(-c4ccco4)o3)c2)cc1	0.6	30.8*	41.7	59.7*	0.4	0.0
CC1CCN(C(=O)CSc2nc3ccccc3c(=O)n2Cc2ccc3c(c2)OCO3)CC1	0.4	43.5*	62.0*	67.2*	0.3	-6.4
O=Cc1cc2ccccc2nc1SCc1ccc(Cl)cc1	0.8	22.7	17.9	28.5	0.7	67.6*
O=C(c1ccc(COc2ccccc2Br)o1)N1CCCCCC1	0.9	38.0*	10.3	1.3	1	-0.8
Cc1ccc(N2CC(c3nc4ccccc4[nH]3)CC2=O)c(C)c1 (stereo not given)	.	20.7	.	.	.	0.2
Cc1cc(Cl)ccc1OC(C)C(=O)N1CCCN(C(=O)C(C)Oc2ccc(Cl)cc2C)CC1 (stereo not given)	0.8	44.4*	22.5	2.1	1	9.1
COc1ccc(-c2nnc3c4ccccc4c(C)nn23)cc1	0.8	43.8*	22.7	-0.6	1	0.8
CCOc1ccc2nc(SCC(=O)c3ccc(Cl)s3)sc2c1	0.8	5.9	22.5	-77.2	1.8	0.0
CCOC(=O)CCCn1c(C)nc(=O)c(-c2ccccc2)c1C	1	-0.9	-1.8	-2.2	1	6.1
CCOc1ccc(OC(=O)c2cccnc2)cc1	0.9	2.8	10.5	5.9	0.9	5.5
CCOC(=O)c1sc2nc(NC(=O)C3CC3)sc2c1C	0.5	19.5	52.7*	29.5	0.7	-11.8
Cc1ccc2c(c1)cc(CN(Cc1ccc3c(c1)OCO3)C(=O)c1cnccn1)c1nnnn12	0.6	1.2	38.4	47.9	0.5	0.3
O=C(CSc1nc2ccccc2n1CC(=O)N1CCCC1)NCc1ccc2c(c1)OCO2	0.8	-4.8	18.8	1.7	1	-4.0
CCOC(=O)c1ccc(NC(=O)Cn2cccc2)cc1	0.8	9.4	20.6	34.9	0.7	-4.8
CCNC(=O)C(=O)NCCc1ccc(Cl)cc1	0.4	-1.0	58.6*	8.9	0.9	-4.5
Cc1ccc(S(=O)(=O)Nc2ccc(N3CCOCC3)cc2)cc1	0	-2.9	96.4*	94.4*	0.1	-9.0
COc1cccc(C2NC(=O)NC(O)(C(F)(F)F)C2C(=O)c2cccnc2)c1OC (stereo not given)	0.1	-6.2	91.9*	48.6	0.5	18.2
COc1cccc(C2=NOC(C(=O)NC3CCCCC3)C2)c1 (stereo not given)	0.9	-5.8	10.0	-189.8	2.9*	5.3
CCOC(=O)CC1C(=O)NCCN1S(=O)(=O)c1ccccc1Cl (stereo not given)	0.8	5.0	16.5	-3.4	1	-1.3
CCOc1ccc(OCCSc2nc3ccccc3c(=O)[nH]2)cc1	1	-0.3	-4.0	1.0	1	-4.3
COC(=O)c1ccccc1NC(=O)CNc1cc(Cl)ccc1N1CCOCC1	0.2	34.5*	84.0*	94.5*	0.1	6.0
C=CCN1C(=O)C2(C(C#N)=C(N)Oc3n[nH]c(CCC)c32)c2ccccc21 (stereo not given)	1	-0.5	-1.7	-0.6	1	3.2
Cc1ccc(OC(C)C(=O)N2CCc3ccccc32)cc1 (stereo not given)	1	0.3	1.6	-14.6	1.1	-7.3
COc1ccc(OC)c(C2NC(=O)NC(C)=C2C(=O)Nc2ccc(C)cc2)c1 (stereo not given)	0.7	0.7	32.5	20.3	0.8	-6.1
